Screening results: PubChem BioAssay, National Center for Advancing Translational Sciences (NCATS)
Luc counter: counter-screen: inhibitors of Kinase-Glo firefly luciferase; Q27757; Kinase-Glo luciferase, ATP luminescence, 8 min; Potency, µM (titrated, usually from 38.3 µM), most hits filed as inhibitors; 200,000 compounds, 0.28% hits; AID 1379; further: nearly all actives have a fitted effect of over 60% in size
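Luminescence was the read-out, taken after 8-minute incubation at ambient temperature. Luciferase turned over luciferin with 10 uM ATP in imidazole pH 7.2 buffer containing KCl, MgCl2, Tween 20 and BSA.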
Rab9 promoter act: Rab9 promoter activation | Huh7 Rab9 promoter-luciferase reporter, luminescence, 24 h | Potency, µM (doses to about 9.22 µM), most hits filed as activators | 320,000 compounds, 2.8% hits; further: nearly all actives have a fitted effect of over 60% in size
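Cell-based reporter: Huh7 stable for Rab9 promoter-driven luciferase, plated in reduced-serum medium with 10% FBS at 1500 cells/well, compound-treated 24 h at 37 °C, luminescence read after 10 min reagent.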
SMN2 splice enh: SMN2 splice variant enhancement. 210,000 compounds, 2.8% hits. Potency, µM (highest dose often 46.1 µM), actives largely listed as activators. AID 1458. HEK293 SMN2-luciferase splicing reporter, luminescence, 30-36 h; further: nearly all actives have a fitted effect of over 55% in size
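qHTS luciferase splicing reporter: luminescence rises when SMN2 exon 7 is included in transfected HEK293 cells. Compound exposure lasted 30-36 h at 37C, with 4.5 mM final sodium butyrate as control, followed by a ONE-Glo read.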
NPC1 prom act: activates the NPC1 promoter; Huh7 NPC1 promoter luciferase reporter, 24 h; Potency, µM (series often up to 9.22 µM), hits mostly activators; 320,000 compounds, 2.4% hits; further: nearly all actives have a fitted effect of over 60% in size
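Stably transfected Huh7 (NPC1 promoter→luciferase), 1500 cells/well in Opti-MEM + 10% FBS, 2 h settle, then compound 24 h at 37 °C. Luminescence after 10 min with Amplite reagent.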
ELG1 genotox: induces genotoxicity in HEK293T cells with luciferase-tagged ELG1; Potency, µM (series often up to 46 µM), actives largely listed as activators; AID 504466; 330,000 compounds, 1.3% hits; HEK293T ELG1-luciferase reporter, luminescence, 16 h; further: nearly all actives have a fitted effect of over 60% in size
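DMSO vehicle served as control against compound-treated ELG1-luciferase HEK293T cells; exposure lasted 16 hr at 37 °C and 5% CO2, followed by ONE-Glo luminescence detection after 30 min.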
FLuc modulator: inhibits or activates purified firefly luciferase, miR-21 counter-screen. Potency, µM (series often up to 57.5 µM), hits mostly inhibitors. P08659. purified FLuc, Km substrates, luminescence inhibition. 360,000 compounds, 6.9% hits; further: nearly all actives have a fitted effect of over 55% in size
Target sequence (P08659 whole entry, looked up): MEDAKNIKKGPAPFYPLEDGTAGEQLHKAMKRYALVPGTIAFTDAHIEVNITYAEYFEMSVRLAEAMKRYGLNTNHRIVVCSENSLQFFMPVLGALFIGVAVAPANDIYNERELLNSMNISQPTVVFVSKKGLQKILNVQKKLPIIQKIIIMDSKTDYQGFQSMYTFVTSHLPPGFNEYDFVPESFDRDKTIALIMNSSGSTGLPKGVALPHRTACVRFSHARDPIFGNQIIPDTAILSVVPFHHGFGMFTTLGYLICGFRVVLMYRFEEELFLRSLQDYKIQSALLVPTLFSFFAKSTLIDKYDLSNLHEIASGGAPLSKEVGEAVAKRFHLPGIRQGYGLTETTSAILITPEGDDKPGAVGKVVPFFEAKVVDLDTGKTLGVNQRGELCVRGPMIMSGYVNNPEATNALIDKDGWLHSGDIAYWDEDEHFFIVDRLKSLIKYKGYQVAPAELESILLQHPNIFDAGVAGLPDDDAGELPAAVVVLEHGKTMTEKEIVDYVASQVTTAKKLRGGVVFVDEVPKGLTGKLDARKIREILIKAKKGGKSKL
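Purified P. pyralis luciferase (10nM final) with 10uM D-luciferin and 10uM ATP (Km levels) in 50mM Tris acetate pH 7.5, 10mM Mg acetate, 0.01% Tween-20, 0.05% BSA; qHTS 6-point titration, ~60 µM downward; luminescence read.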
A number is an active result; n = inactive; u = inconclusive; x = not tested or not shown; [ ] = remark or other dose. In the library only some 7.5% were active in any assay of this set; here they are far more common. The call rests on the fitted dose curve; in most records, active means well fitted curve in the direction sought with a large enough effect; inconclusive means small, poorly fitted or top-dose-only effect, or another doubt; inactive means no such curve, though single readings can be large; an effect the other way counts as inactive or inconclusive.

SMILES | Luc counter | Rab9 promoter act | SMN2 splice enh | NPC1 prom act | ELG1 genotox | FLuc modulator
Cc1c(NC(=O)c2ccc3c(c2)C(=O)N(Cc2ccco2)C3=O)cccc1C(=O)O | n | n | n | n | n | 15.1µM
O=C(Nc1cccc(F)c1)Nc1cccc(Cl)c1 | x | u | x | n | n | 24µM
c1cnc(SCCCOc2ccc3ccccc3c2)nc1 | n | u | n | u | 21µM | 17µM
CC(=O)c1cccc(N2C(=O)CN(S(C)(=O)=O)CC2(C)C(=O)NC2CCCC2)c1 (centres undefined) | x | x | x | x | x | n
CNC(=O)c1c(NC(=O)c2ccc3ncsc3c2)sc(C)c1C | x | n | x | n | n | u
CCCCC12CN3CC(C)(CN(C1)C3c1c[nH]c3ccccc13)C2=O (centres undefined) | x | x | n | x | x | n
COc1cc(/C=C2\COC/C(=C\c3ccc(O)c(OC)c3)C2=O)ccc1O | x | n | x | n | n | 16.9µM
CC(=O)Nc1ccc(-c2csc(NNC(=O)c3ccccc3)n2)cc1 | n | n | n | n | n | n
Cc1cc(C(=O)COC(=O)c2ccc[nH]c2=O)c(C)n1C | n | n | n | n | u | 9.5µM
O=C(NCCc1ccc(Cl)cc1)c1ccc2c(c1)OCO2 | x | 1.8µM | x | 1.8µM | u | 12µM
CCOC(=O)c1cc(C)n(CC2CCC(C(=O)Nc3ccc(C(C)=O)cc3)CC2)c1C (centres undefined) | x | x | x | x | x | n
O=C(CC(=O)NCCc1ccccc1)NCCc1ccccc1 | x | n | x | n | n | n
Cc1ccc(-n2ncc3c(N4CCC(C)CC4)ncnc32)cc1C | x | x | x | x | x | 1.5µM
CCC(C)(C)c1ccc(Oc2ccc(N)cc2)cc1 | n | n | n | n | n | u
CN(C)S(=O)(=O)c1ccc(C(=O)OCCc2ccccc2)cc1 | x | n | x | n | n | 15µM
CSc1nsc(SCC(=O)Nc2ccc3c(c2)OCCO3)n1 | n | n | 22.4µM | n | 10µM | 21.3µM
O=C(N/N=C/c1ccc[nH]1)c1ccc([N+](=O)[O-])cc1 | n | n | n[1.84 µM] | n | n | 15µM
COCCNc1nc(-c2cc3ccccc3o2)cs1 | n | 1µM | 3.2µM | 1.6µM | u | 1.5µM
COC(=O)c1sccc1N/N=C/c1cccc(Oc2ccccc2)c1 | u | 2.2µM | u | 3.2µM | 2.3µM | 1.9µM
CC(=O)Nc1ccc(N=C(C2=C(O)c3ccccc3C2=O)c2ccccc2)cc1 | n | u | n | n | n | u
COc1ccc(-c2cc(C(=O)N3CCCc4ccccc43)no2)cc1OC | n | n | n | n | n | u
CCOc1cc(/C=C(/C#N)c2ccc(F)cc2)ccc1OCc1ccc(C(=O)O)o1 | n | n | n | n | n | 13µM
CCOC(=O)c1cnc(-c2ccccc2)nc1C(F)(F)F | n | n | n | n | n | u
CC(=O)Nc1c(I)cc(I)c(C(=O)O)c1I | n | x | n | x | x | x
Cc1ccc2c(c1)c1ncnc(N3CCC4(CC3)OCCO4)c1n2C | n | n | u | n | n | 11µM
SMILES | Luc counter | Rab9 promoter act | SMN2 splice enh | NPC1 prom act | ELG1 genotox | FLuc modulator
O=C(NCc1ccccc1)NC1CCCCC1 | n | n | n | n | u | n
O=C(Nc1cccc(S(=O)(=O)NC2=NCCC2)c1)c1ccccc1 | x | x | x | x | n | x
O=C(COC(=O)c1c2c(nc3ccccc13)CCCC2)c1cccs1 | n | n | n | n | n | 11µM
C[N+](C)(C)CCC(=O)c1cccc2ccccc12 | n | x | n | x | x | x
Cc1cc(OCC(=O)N2CCc3ccccc3C2)c(C)cc1Br | x | n | x | n | n | n
CC1(C)CC(=O)C(N=Nc2cccc([N+](=O)[O-])c2)=C(O)C1 | x | n | x | n | 18µM | 11µM
O=C(CCCOc1ccccc1)N1CCN(S(=O)(=O)c2ccccc2)CC1 | x | n | x | n | n | x
O=C(O)c1cccc(NC(=O)c2cccc(NC(=O)C3CCCO3)c2)c1 (centres undefined) | n | n | n | n | n | 3µM
CC(C)C(=O)NC(c1ccco1)c1ccc2cccnc2c1O (centres undefined) | n | n | n | n | n | n
O=C(CSc1nnc(-c2cccc(F)c2)o1)N1CCCC1 | x | u | x | u | n | u
Cc1ccc(Cn2cc(CCC(=O)NC3CCCCC3)c3ccccc32)cc1 | x | x | x | x | x | n
O=C(Nc1ccc(Br)cc1)C1Cc2ccccc2O/C1=N\O (centres undefined) | x | 2.8µM | x | 3.2µM | 18µM | u
Cc1ccc(-n2c(C)cc(C(=O)COC(=O)c3ccc[nH]c3=O)c2C)cc1 | n | 0.4µM | 2.5µM | 0.32µM | u | 2.7µM
Cc1c(O)ccc(C(=O)COc2ccccc2F)c1O | n | n | n | n | u | 21µM
Cc1ccsc1/C=C/c1ccc2cccc(O)c2n1 | n | 3.5µM | u | u | 9.2µM | 2.7µM
Cn1c(SCC2CCCO2)nnc1-c1ccncc1 (centres undefined) | n | n | n | n | n | n
Cc1ccc(-c2cc(C(=O)O)c3cc(Br)ccc3n2)s1 | x | n | x | u | n | 2.39µM
CCOC(=O)c1c(C)nc(C)c(C(=O)OCC)c1-c1ccccc1 | n | 2.2µM | 16µM | 4µM | n | 6µM
Cc1ccccc1CNC(=O)C(=O)NCC1OCCCN1S(=O)(=O)c1cccs1 (centres undefined) | x | n | x | n | n | n
COC/C=C/C1=CC2=CC(=O)C(C)(OC(=O)c3cnc4ccccc4n3)C(=O)C2=CN1C1CCCC1 (centres undefined) | n[7.66 µM] | x | n[9.22 µM] | x | x | x
O=C(c1cc(-c2ccc(Cl)cc2Cl)on1)N1CCOCC1 | n | 0.316µM | 1.26µM | 0.398µM | 0.651µM | 0.757µM
Cc1ccc(-c2cc(NC(=O)COc3ccc(Cl)c(C)c3)on2)cc1 | x | x | n | x | x | n
Nc1nc(C2CC2)c(Sc2sc(N)nc2C2CC2)s1 | n | n | 16µM | n | n | n
O=C(Nc1ccc(N2CCCC2)cc1)C(Cl)c1ccccc1 (centres undefined) | u | n | n | n | n | 8.5µM
O=C(/C=C/Nc1cccc(C(F)(F)F)c1)c1ccco1 | n | u | u | n | u | 11µM
SMILES | Luc counter | Rab9 promoter act | SMN2 splice enh | NPC1 prom act | ELG1 genotox | FLuc modulator
Cc1ccccc1Oc1cccc(C(=O)/C(C#N)=C/N(C)C)c1 | n | n | n | n | u | u
O=C(COc1ccc2ccccc2c1Br)Nc1ncn[nH]1 | n | n | n | n | u | 13µM
COc1cccc2c1-c1c(C(=O)O)cccc1C2=O | x | n | x | n | n | n
Cc1cc(Cl)ccc1OCCCC(=O)OCC(N)=O | n | n | n | n | n | 26.9µM
COCCNc1ncnc2c1cnn2-c1ccc(Cl)cc1 | x | 1.8µM | x | 1.8µM | x | 7.6µM
CC(C)c1ccc(OCC(=O)NCc2ccccc2)cc1 | x | n | x | n | n | u
COc1cccc(CNn2cnnc2)c1O | n | n | x | n | n | n
COc1ccc2c(c1)CC/C(=C\C=C\c1ccccc1)C2=O | n | n | u | n | n | 2.69µM
